Results on 36 targets are retold here after the supplement of paper PMC12067093, “Discovery and optimisation of a covalent ligand for TRIM25 and its application to targeted protein ubiquitination” (Chemical Science, 2025).

About 21,000 targets were measured; listed, in parts, are those with the largest changes and a random draw of the rest.

Compound in this assay: Cc1cc(ccc1-c1ccccc1)C(=O)N1CCCN(CC1)C(=O)CCl [compound 10]
As to the kind of experiment: probe-labelled cysteine peptide fold change vs DMSO (competition) (log2 fold change); higher = less target engagement (more negative = stronger competition). The following applies: THP-1, incubation time: 4 h.
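Note: competitive profiling in live THP-1 cells: cysteine peptides tagged with an iodoacetamide desthiobiotin (IA-DTB) probe, intensity after compound treatment relative to DMSO-treated cells.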

Chain of UniProt O14972 (O14972 whole entry, looked up): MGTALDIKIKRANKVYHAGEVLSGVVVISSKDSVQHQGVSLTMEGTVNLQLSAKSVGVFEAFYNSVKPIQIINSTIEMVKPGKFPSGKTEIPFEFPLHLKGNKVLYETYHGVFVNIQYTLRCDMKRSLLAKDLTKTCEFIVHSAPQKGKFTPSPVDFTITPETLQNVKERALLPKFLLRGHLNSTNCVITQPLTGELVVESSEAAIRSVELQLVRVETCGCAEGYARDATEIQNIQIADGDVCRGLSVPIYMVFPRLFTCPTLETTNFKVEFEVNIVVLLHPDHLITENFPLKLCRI
Chain of UniProt Q5JSP0 (Q5JSP0 whole entry, looked up): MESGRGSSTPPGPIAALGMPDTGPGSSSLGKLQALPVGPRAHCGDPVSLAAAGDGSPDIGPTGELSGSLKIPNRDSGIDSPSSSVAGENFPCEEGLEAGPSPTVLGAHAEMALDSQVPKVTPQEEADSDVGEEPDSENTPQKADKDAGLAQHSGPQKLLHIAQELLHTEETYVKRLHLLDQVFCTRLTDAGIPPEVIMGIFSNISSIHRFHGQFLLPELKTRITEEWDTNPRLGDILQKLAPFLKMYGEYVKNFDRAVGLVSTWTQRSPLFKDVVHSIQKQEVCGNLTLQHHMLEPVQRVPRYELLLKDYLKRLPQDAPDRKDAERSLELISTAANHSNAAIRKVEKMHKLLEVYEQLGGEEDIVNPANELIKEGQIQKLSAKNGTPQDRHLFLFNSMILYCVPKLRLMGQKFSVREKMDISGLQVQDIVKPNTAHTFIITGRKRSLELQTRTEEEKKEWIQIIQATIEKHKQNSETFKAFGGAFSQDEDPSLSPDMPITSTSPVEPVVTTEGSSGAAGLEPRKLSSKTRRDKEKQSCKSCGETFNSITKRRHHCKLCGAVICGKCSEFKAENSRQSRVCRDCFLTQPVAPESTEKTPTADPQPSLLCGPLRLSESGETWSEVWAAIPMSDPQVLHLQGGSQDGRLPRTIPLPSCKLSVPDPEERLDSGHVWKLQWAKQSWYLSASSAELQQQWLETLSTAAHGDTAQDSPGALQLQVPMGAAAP
Chain of UniProt Q9BYI3 (Q9BYI3 whole entry, looked up): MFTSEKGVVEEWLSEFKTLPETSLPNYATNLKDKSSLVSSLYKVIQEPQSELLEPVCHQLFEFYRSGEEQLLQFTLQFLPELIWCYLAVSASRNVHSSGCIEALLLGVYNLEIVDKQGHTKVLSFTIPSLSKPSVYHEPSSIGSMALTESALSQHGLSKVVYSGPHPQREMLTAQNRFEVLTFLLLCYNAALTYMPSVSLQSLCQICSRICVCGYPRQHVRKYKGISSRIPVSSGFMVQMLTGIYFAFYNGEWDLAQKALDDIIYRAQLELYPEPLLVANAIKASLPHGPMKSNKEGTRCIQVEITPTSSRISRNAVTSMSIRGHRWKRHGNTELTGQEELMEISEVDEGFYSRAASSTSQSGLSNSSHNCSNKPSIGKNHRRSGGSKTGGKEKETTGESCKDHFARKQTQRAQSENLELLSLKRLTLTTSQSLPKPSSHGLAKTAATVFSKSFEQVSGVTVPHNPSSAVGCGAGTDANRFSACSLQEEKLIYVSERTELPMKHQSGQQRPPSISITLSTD
Chain of UniProt Q13868 (Q13868 whole entry, looked up): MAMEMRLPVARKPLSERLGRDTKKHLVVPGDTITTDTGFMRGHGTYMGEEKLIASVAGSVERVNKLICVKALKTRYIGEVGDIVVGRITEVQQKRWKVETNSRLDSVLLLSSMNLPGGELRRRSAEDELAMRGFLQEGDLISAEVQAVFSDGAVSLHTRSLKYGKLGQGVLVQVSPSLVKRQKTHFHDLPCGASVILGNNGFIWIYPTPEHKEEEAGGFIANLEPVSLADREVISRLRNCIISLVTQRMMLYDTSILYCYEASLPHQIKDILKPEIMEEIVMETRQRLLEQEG
Chain of UniProt Q9H9B1 (Q9H9B1 whole entry, looked up): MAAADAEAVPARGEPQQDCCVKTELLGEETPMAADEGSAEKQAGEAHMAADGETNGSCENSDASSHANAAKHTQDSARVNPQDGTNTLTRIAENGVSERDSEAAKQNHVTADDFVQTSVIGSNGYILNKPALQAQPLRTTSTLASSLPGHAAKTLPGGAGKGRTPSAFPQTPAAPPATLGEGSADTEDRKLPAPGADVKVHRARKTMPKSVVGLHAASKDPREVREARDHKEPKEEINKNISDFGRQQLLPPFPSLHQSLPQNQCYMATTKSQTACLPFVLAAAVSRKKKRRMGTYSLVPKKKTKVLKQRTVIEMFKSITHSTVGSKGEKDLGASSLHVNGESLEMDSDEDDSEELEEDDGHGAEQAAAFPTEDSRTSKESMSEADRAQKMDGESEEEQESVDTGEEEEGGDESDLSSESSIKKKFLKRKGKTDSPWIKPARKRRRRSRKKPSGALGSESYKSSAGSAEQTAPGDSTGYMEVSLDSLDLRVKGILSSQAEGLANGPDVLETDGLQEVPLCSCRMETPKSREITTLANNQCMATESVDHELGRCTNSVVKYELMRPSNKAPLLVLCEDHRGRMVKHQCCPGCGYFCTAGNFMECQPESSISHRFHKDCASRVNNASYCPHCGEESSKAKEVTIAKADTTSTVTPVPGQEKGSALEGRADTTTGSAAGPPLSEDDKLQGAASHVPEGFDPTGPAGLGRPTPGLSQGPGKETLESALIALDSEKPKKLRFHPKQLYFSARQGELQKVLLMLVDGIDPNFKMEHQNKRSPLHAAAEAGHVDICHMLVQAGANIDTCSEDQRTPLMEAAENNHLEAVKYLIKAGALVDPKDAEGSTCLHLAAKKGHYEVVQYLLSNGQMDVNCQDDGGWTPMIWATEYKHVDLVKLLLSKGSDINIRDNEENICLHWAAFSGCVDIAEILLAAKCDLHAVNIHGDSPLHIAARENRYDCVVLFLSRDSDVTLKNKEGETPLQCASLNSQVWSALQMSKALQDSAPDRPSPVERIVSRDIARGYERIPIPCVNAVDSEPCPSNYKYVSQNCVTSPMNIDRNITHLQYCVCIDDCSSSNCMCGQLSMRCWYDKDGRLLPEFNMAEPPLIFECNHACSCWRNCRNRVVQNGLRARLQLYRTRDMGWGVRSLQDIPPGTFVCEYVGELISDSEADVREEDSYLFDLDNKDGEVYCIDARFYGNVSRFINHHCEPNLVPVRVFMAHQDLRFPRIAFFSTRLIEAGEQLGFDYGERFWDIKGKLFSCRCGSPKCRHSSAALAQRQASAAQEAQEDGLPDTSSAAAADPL
Chain of UniProt P41091 (P41091 whole entry, looked up): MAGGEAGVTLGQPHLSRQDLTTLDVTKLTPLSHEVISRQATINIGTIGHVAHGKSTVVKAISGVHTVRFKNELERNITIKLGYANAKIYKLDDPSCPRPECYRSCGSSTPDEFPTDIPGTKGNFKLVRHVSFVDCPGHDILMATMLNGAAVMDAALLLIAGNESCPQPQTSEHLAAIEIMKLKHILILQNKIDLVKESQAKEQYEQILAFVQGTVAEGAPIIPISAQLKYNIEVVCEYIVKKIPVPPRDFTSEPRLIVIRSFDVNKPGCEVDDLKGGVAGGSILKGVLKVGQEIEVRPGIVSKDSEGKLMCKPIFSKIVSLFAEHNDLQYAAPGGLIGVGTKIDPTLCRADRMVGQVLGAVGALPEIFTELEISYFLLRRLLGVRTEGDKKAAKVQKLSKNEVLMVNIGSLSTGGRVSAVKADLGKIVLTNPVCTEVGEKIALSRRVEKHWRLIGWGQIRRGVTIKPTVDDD
Chain of UniProt Q9NWS6 (Q9NWS6 whole entry, looked up): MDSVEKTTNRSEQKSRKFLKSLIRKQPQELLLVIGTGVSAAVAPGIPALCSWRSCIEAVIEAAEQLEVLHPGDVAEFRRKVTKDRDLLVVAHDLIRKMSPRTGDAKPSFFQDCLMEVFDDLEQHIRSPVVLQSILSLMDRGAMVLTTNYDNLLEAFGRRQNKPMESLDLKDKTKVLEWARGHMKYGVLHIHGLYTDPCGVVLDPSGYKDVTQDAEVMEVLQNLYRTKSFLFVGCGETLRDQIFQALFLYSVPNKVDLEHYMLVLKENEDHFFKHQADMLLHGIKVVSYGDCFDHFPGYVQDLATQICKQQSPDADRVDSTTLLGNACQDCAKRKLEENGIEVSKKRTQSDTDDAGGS
Chain of UniProt Q9H2P9 (Q9H2P9 whole entry, looked up): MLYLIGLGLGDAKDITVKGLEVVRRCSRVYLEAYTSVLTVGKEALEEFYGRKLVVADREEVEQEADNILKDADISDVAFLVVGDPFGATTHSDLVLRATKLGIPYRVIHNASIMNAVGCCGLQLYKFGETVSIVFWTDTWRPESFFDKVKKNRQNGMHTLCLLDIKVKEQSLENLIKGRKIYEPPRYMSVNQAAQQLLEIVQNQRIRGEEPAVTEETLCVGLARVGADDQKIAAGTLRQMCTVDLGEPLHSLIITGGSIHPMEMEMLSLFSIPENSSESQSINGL
Chain of UniProt Q05639 (Q05639 whole entry, looked up): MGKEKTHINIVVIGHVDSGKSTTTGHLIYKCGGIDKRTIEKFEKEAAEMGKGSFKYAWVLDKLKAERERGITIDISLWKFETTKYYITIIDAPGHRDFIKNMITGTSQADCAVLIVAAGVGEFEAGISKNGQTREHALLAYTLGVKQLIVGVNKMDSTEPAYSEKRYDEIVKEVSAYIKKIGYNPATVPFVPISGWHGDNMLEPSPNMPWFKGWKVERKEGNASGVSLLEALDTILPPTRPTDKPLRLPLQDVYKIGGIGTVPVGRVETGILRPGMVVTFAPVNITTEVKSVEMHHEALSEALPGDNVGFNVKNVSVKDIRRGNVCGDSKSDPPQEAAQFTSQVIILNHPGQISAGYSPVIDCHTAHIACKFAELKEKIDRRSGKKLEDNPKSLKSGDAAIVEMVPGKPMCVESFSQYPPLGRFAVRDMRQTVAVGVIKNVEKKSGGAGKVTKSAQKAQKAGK
Chain of UniProt P10109 (P10109 whole entry, looked up): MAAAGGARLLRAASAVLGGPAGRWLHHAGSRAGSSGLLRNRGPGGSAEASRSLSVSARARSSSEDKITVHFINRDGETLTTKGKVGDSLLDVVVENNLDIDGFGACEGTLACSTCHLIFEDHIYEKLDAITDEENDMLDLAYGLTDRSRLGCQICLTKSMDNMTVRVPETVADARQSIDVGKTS

On to “ELP1_O95163_23_DIQGPGNPQCFSLR (UniProt O95163)”, for which the “probe-labelled cysteine peptide fold change” value was 0.145 (10 µM) and -0.213 (50 µM).

Consider “EXOSC2_Q13868_259_MMLYDTSILYCYEASLPHQIK (UniProt Q13868)”, for which the “probe-labelled cysteine peptide fold change” value runs as follows: (10 µM) 0.341; (50 µM) 0.254.

“EEF1B2_P24534_191_LQIQCVVEDDK<|>EEF1D_P29692_247_LQIQCVVEDDK (UniProt P29692+P24534)”: the “probe-labelled cysteine peptide fold change” value runs as follows: (10 µM) 0.179; (50 µM) 0.387.

Regarding “FAM120B_Q96EK7_547_LEALMCTNPEIK (UniProt Q96EK7)”, the “probe-labelled cysteine peptide fold change” value (10 µM) was -0.253 and the “probe-labelled cysteine peptide fold change” value (50 µM) turned out to be 0.187.

With “EML4_Q9HC35_638_LVDEPGHCADFHPSGTVVAIGTHSGR (UniProt Q9HC35)”, the “probe-labelled cysteine peptide fold change” value was determined as 0.109 (10 µM) and 0.328 (50 µM).

For the target “EEF1A2_Q05639_411_SGDAAIVEMVPGKPMCVESFSQYPPLGR (UniProt Q05639)”, the “probe-labelled cysteine peptide fold change” value was -0.261 (10 µM) and -0.239 (50 µM).

Turning to “DYNC1H1_Q14204_2712_IQFVGACNPPTDPGRKPLSHR (UniProt Q14204)”, the “probe-labelled cysteine peptide fold change” value (10 µM) was -0.0552 and the “probe-labelled cysteine peptide fold change” value (50 µM) was 0.27.

On to “EPS15_P42566_782_IGTPTRPCPLPPGKR (UniProt P42566)”, for which the “probe-labelled cysteine peptide fold change” value was -0.367 (10 µM) and -1.1 (50 µM).

For the target “ERMP1_Q7Z2K6_737_AHCEENAPLCGFPWYLPVHFLIR (UniProt Q7Z2K6)”, the “probe-labelled cysteine peptide fold change” value (10 µM) was -0.0124 and the “probe-labelled cysteine peptide fold change” value (50 µM) was 0.222.

For “FDX1_P10109_152+155_LGCQICLTK (UniProt P10109)”, the “probe-labelled cysteine peptide fold change” value is -0.319 (10 µM) and -0.896 (50 µM).

“EIF2S3_P41091_96+101_LDDPSCPRPECYR (UniProt P41091)”: the “probe-labelled cysteine peptide fold change” value runs as follows: (10 µM) -0.389; (50 µM) -0.339.

Turning to “FGD3_Q5JSP0_184_LHLLDQVFCTR (UniProt Q5JSP0)”, the “probe-labelled cysteine peptide fold change” value was found to be 0.0176 (10 µM) and 0.345 (50 µM).

On to “EXOSC1_Q9Y3B2_40_HGYIFSSLAGCLMK (UniProt Q9Y3B2)”, for which the “probe-labelled cysteine peptide fold change” value is 0.118 (10 µM) and -0.0583 (50 µM).

Consider “FAM120A_Q9NZB2_919_VAAASGHCGAFSGSDSSR (UniProt Q9NZB2)”, for which the “probe-labelled cysteine peptide fold change” value was -0.383 (10 µM) and -0.344 (50 µM).

On to “EEF1A1_P68104_31_CGGIDKR<|>EEF1A2_Q5VTE0_31_CGGIDKR (UniProt Q5VTE0+P68104)”, for which the “probe-labelled cysteine peptide fold change” value was -1.04 (10 µM) and -1.79 (50 µM).

As for “FAM118A_Q9NWS6_113_TGDAKPSFFQDCLMEVFDDLEQHIR (UniProt Q9NWS6)”, the “probe-labelled cysteine peptide fold change” value by setting is: (10 µM) 0.174; (50 µM) -0.519.

On to “DSCR3_O14972_219+221_VETCGCAEGYAR (UniProt O14972)”, for which the “probe-labelled cysteine peptide fold change” value was -0.345 (10 µM) and -2.51 (50 µM).

As to “DYNC1H1_Q14204_1888_CYLTMTQALEAR (UniProt Q14204)”, the “probe-labelled cysteine peptide fold change” value runs as follows: (10 µM) -0.0386; (50 µM) -0.161.

In the case of “ELP4_Q96EB1_412_LGPGCGMMAGGK (UniProt Q96EB1)”, the “probe-labelled cysteine peptide fold change” value by setting is: (10 µM) -0.372; (50 µM) -1.07.

“EEF1A1P5_Q5VTE0_363+370_GNVAGDSKNDPPMEAAGFTAQVIILNHPGQISAGYAPVLDCHMAHIACK (UniProt Q5VTE0)”: the “probe-labelled cysteine peptide fold change” value is, setting by setting: (10 µM) -0.198; (50 µM) -1.24.

With “FAM102B_Q5T8I3_254_RNTSVGSTSTGVESILEPCDEIEQK (UniProt Q5T8I3)”, the “probe-labelled cysteine peptide fold change” value (10 µM) was -0.237 and the “probe-labelled cysteine peptide fold change” value (50 µM) turned out to be 0.149.

For the target “EXOSC6_Q5RKV6_117_APPGGCEERELALALQEALEPAVR (UniProt Q5RKV6)”, the “probe-labelled cysteine peptide fold change” value (10 µM) was -0.5 and the “probe-labelled cysteine peptide fold change” value (50 µM) is -1.49.

Take “EEF1A1_P68104_234_DGNASGTTLLEALDCILPPTRPTDKPLRLPLQDVYK (UniProt P68104)”: the “probe-labelled cysteine peptide fold change” value is, setting by setting: (10 µM) -0.124; (50 µM) -0.435.

Take “EML2_O95834_110_CLAIHPDMVTIATGQVAGTTK (UniProt O95834)”: the “probe-labelled cysteine peptide fold change” value was -0.0841 (10 µM) and 0.0588 (50 µM).

Turning to “EHMT1_Q9H9B1_1111_LLPEFNMAEPPLIFECNHACSCWR (UniProt Q9H9B1)”, the “probe-labelled cysteine peptide fold change” value runs as follows: (10 µM) 0.0188; (50 µM) -0.282.

For “ELP4_Q96EB1_361_LNNLICDESDVK (UniProt Q96EB1)”, the “probe-labelled cysteine peptide fold change” value was -0.0288 (10 µM) and 0.12 (50 µM).

Take “FAM126A_Q9BYI3_401_ETTGESCK (UniProt Q9BYI3)”: the “probe-labelled cysteine peptide fold change” value (10 µM) was -0.493 and the “probe-labelled cysteine peptide fold change” value (50 µM) is -1.16.

As for “DPH5_Q9H2P9_120_VIHNASIMNAVGCCGLQLYK (UniProt Q9H2P9)”, the “probe-labelled cysteine peptide fold change” value was found to be 0.0911 (10 µM) and 0.264 (50 µM).

For the target “DSTN_P60981_12_ASGVQVADEVCR (UniProt P60981)”, the “probe-labelled cysteine peptide fold change” value is, setting by setting: (10 µM) 0.0942; (50 µM) 0.212.

As for “FANCG_O15287_417_AQDALTLCEELLSR (UniProt O15287)”, the “probe-labelled cysteine peptide fold change” value reads like this: (10 µM) 0.0123; (50 µM) 0.0425.

Take “EZH2_Q15910_324_NTETALDNKPCGPQCYQHLEGAK (UniProt Q15910)”: the “probe-labelled cysteine peptide fold change” value runs as follows: (10 µM) 0.251; (50 µM) -0.196.

Turning to “EPRS_P07814_350_IDMSSNNGCMRDPTLYR (UniProt P07814)”, the “probe-labelled cysteine peptide fold change” value was -0.0274 (10 µM) and -0.367 (50 µM).

For the target “DSTN_P60981_163_LGGSLIVAFEGCPV (UniProt P60981)”, the “probe-labelled cysteine peptide fold change” value is -0.192 (10 µM) and -0.173 (50 µM).

Take “FCHSD2_O94868_200_SECNSK (UniProt O94868)”: the “probe-labelled cysteine peptide fold change” value is -0.126 (10 µM) and -0.158 (50 µM).

Take “FAM208A_Q9UK61_318_HVCPYAVVSFTYK (UniProt Q9UK61)”: the “probe-labelled cysteine peptide fold change” value by setting is: (10 µM) -0.201; (50 µM) -0.698.

Take “EXOSC6_Q5RKV6_248_LGLEGCQR (UniProt Q5RKV6)”: the “probe-labelled cysteine peptide fold change” value is, setting by setting: (10 µM) -0.00681; (50 µM) 0.0231.
